Bioassay records (PubChem)
Compounds with a hit are over-represented: about 5.7% of the library has one in this group of screens.
IL1B secr inh: blocks inflammasome-driven IL-1 beta release; 4.7% of 360,000 active; THP-1 LPS/ATP IL-1B secretion, AlphaLISA, 16 h; stronger effect = lower value; AID 743279; activity change, % at 57.5 µM; in the data active means activity change below about -50%; inconclusive means mostly about -30% to -49%; further: on the % scale 0 is the no-effect control and ±100 the full control effect
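Secreted IL-1B measured by AlphaLISA bead assay after 16 h compound exposure of THP-1 cells; compounds (final up to 57.5 uM) added 1 h before LPS (250 ng/mL) and ATP (1.25 mM) stimulation; lower signal means less secretion.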
HepG2 viability: kills HepG2 cells in TGF-b inhibitor counter-screen; HepG2 CAGA-GFP viability, ATP luminescence, 18 h; Potency, µM (titrated, usually from 46.1 µM), for inactives: top-dose activity change, negative = cytotoxicity, most hits filed as cytotoxic; 0.76% of 410,000 active; further: potency means the concentration at half of the fitted maximal effect
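CellTiter-Glo luminescence gave cytotoxicity after 18 hours at 37 degrees C. The cells were HepG2 CAGA-GFP in 1% FBS DMEM, stimulated with 500 pg/mL TGF-beta after compound addition. %Activity was normalised to no-cell wells (complete cell-killing) and DMSO (no toxicity), and curves were fitted and classified.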
S2 tox: reduces viability in counter-screen for ATXN expression inhibitors; S2 cells (HEK-293 line with an ATXN2-luciferase reporter) viability, CellTiter-Fluor protease fluorescence, 24 h; 0.49% of 400,000 active; Potency, µM (top dose mostly 56.7 µM), actives largely listed as cytotoxic; AID 651635; further: potency means the concentration at half of the fitted maximal effect; nearly all actives have a fitted effect of over 40% in size
ATXN2 expr inh: reduces ATXN2 reporter expression in HEK-293 cells; HEK-293 ATXN2-luciferase reporter, luminescence, 24 h; Potency, µM (doses to about 57 µM), for inactives: at the top dose activity change, negative = inhibition, hits mostly inhibitors; 0.72% of 360,000 active; AID 1745845; further: potency means the concentration at half of the fitted maximal effect; on the % scale 0 is the no-effect control and ±100 the full control effect; nearly all actives have a fitted effect of over 55% in size
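ATXN2-luciferase reporter cells (luciferase flanked by upstream and downstream ATXN2 gene portions) were treated 24 h at 37 °C with compounds at up to 57 uM. SteadyGlo luminescence gave expression; GF-AFC fluorescence gave viability.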
TGFb inhibitor: blocks TGF-b signaling; HepG2 CAGA-GFP TGF-b/SMAD3 reporter, GFP fluorescence, 18 h; TGF-beta stimulated, 500 pg/mL final; Potency, µM (series often up to 46.1 µM), for the others: at the top dose activity, negative = inhibition, most hits filed as inhibitors; 1.2% of 410,000 active; further: potency means the concentration at half of the fitted maximal effect; on the % scale 0 is the no-effect control and ±100 the full control effect; nearly all actives have a fitted effect of over 65% in size
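GFP signal (ex488/em500-530) from TGF-beta-stimulated HEPG2 CAGA-GFP cells, 500 pg/mL final, 18 h at 37 degrees C in DMEM plus 1% FBS, normalized to unstimulated and DMSO-stimulated controls.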
Numbers without * were called inactive; i = inactive; u = inconclusive; x = not tested or not shown. Unless noted, the call rests on the fitted dose curve; in most records, active means well fitted curve in the direction sought with a large enough effect; inconclusive means small, poorly fitted or top-dose-only effect, or another doubt; inactive means no such curve, though single readings can be large; an effect the other way counts as inactive or inconclusive.

SMILES	IL1B secr inh	HepG2 viability	S2 tox	ATXN2 expr inh	TGFb inhibitor
COc1ccccc1-n1c(/C=C/c2c(C)n(C)c3ccccc23)nc2ccccc2c1=O	x	-24%	x	x	u
N/C(=N\OC(=O)c1ccccc1Cl)c1ccccn1	23	-61%	i	16µM*	3%
O=S(=O)(Nc1ccc(O)c2ccccc12)c1cccs1	-99*	-69%	u	u	u
CCN1CCN(c2c(Cl)cccc2NC(=O)c2ccco2)CC1	-68*	-6%	i	-23%	1%
Cc1ccc2oc(=O)n(Cc3ccccc3Cl)c2c1	x	-6%	i	9%	16%
CC/C(=C\c1ccc(N(C)C)cc1)c1ccncc1	-64*	-32%	i	3%	u
COc1ccc2cc(CNCc3ccccc3Cl)c(N3CCCC(CO)C3)nc2c1 (centres undefined)	x	x	i	x	x
COc1ccc(OC)c(NC(=O)CCc2c(C)nn(-c3ccc(N4CCCC4)nn3)c2C)c1	x	-24%	x	x	u
Cc1cccc(Cn2c(=O)n(Cc3ccccc3)c(=O)c3sc4ccccc4c32)c1	x	18%	i	0%	-16%
O=C(NC(=Nc1nc2ccccc2o1)NC(=O)c1ccccc1)c1ccccc1	-16	-11%	i	36%	0%
COC1CCN(Cc2cn(Cc3ccccc3)nc2-c2cc3ccccc3o2)CC1	u	-20%	u	u	u
Cc1cc(C)n(-c2ccc(C(=O)NCC3Cc4cc(-c5cnccn5)ccc4O3)cc2)n1 (centres undefined)	x	x	i	x	x
Cc1cccc(-c2cc3nc(C)cc(NCCCN(C)C)n3n2)c1	-101*	-34%	i	-6%	22%
C/C(CC(C)(C)C1CCCCC1)=N\NC(N)=S	-102*	11µM*	32µM*	32µM*	6.3µM*
CCc1ccc(C2C(C#N)=C(N)C(C#N)(C#N)C3=CCC(C(C)(C)C)CC32)cc1 (centres undefined)	-58*	-109%	i	-18%	u
COc1cc(=O)n2c(c1C(=O)NC(C)c1ccco1)CCN(C(=O)c1[nH]c(C)cc1C)CC2 (centres undefined)	x	x	i	x	x
O=C(Nc1ccc(CN2CCOCC2)cc1)c1ccc(-c2cccc(Cl)c2)o1	-60*	-30%	u	-35%	-9%
Cc1c(CCOC(=O)c2ccccc2)sc[n+]1CC(=O)c1ccc(Br)cc1	-65*	-6%	i	-17%	-1%
O=C1/C(=C\c2ccccc2)CN(C(=O)CCN2CCCCC2)C/C1=C/c1ccccc1	-67*	-106%	u	u	16µM*
CNS(=O)(=O)c1ccc2c3c(cccc13)C(=O)N2C	-84*	-17%	x	11%	8%
O=C(/C=C/c1ccc2c(c1)OCO2)c1ccco1	-96*	-28%	i	15%	-6%
O=c1c2oc3ccccc3c2n(Cc2ccccc2Cl)c(=O)n1Cc1ccco1	x	-2%	i	-2%	-44%
Cc1cccc2c(C(=O)N3CCN(C(=O)c4ccco4)CC3)cc(-c3cccc(Br)c3)nc12	-71*	16%	u	u	u
Cc1ccc(-c2ccc(CN3C(CC(C)C)C(=O)N(Cc4cn(Cc5ccco5)nn4)CCS3(=O)=O)cc2)cc1 (centres undefined)	-16	-12%	i	-25%	0%
CCOc1ccc(CSC(=N)N)cc1Cl	-52*	-35%	i	x	u
O=C(Cc1ccc(OCCCc2ccccc2)cc1)NO	x	-23%	x	x	5%
Cc1c(C(=O)N2CCCCC2)oc2ccc(S(=O)(=O)N3CC(C)CC(C)C3)cc12 (centres undefined)	u	-31%	i	u	11µM*
COc1ccc(NC(=O)CN(C)CC(=O)Nc2cccc(F)c2)cc1S(=O)(=O)N1CCCCC1	-24	-8%	i	9%	-12%
CSCCC(NS(=O)(=O)c1ccc2c(c1)oc(=O)n2C)C(=O)NC1CCN(Cc2ccccc2)CC1 (centres undefined)	-84*	10%	i	0%	-2%
